The values that follow come from the supplement of paper PMC6763611.

The test system of the test is Plasmodium falciparum NF54. As to the kind of experiment: growth inhibition relative to untreated control; higher = more inhibition. The conditions noted are these: 72 h. In a few lines: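 Two media were used: minimal RPMI, and minimal RPMI carrying the chorismate end-products folate, pABA, pHBA, tyrosine, phenylalanine and tryptophan at 2.2 μM, 7.3 μM, 7.3 μM, 111 μM and 90 μM for the first five. In these media, P. falciparum NF54 ring stages (1% hematocrit, 1% parasitemia, 100 μL/well) were exposed in dark 96-well half-area plates to a single 5 μM or 1 μM test-compound dose for 72 h at 37 °C. Growth inhibition was then assessed with SYBR Green against untreated wells, subtracting background from uninfected erythrocytes.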

Where [1] appears, read: 1 µM, MM + chorismate end-products (CM screening medium).
[2] abbreviates: 5 µM, MM + chorismate end-products (CM screening medium).

Regarding `O=C(Nc1ccnc(-c2cccnc2)n1)c1cc(C(F)(F)F)cc(C(F)(F)F)c1`, the growth inhibition runs as follows: under setting [1], 13.6%; (1 µM, minimal medium (MM)) 20.9%; under setting [2], 93.8%; (5 µM, minimal medium (MM)) 86.6%.

`Cc1cc(NC(=O)c2ccc(S(=O)(=O)N(Cc3ccccc3)C(C)C)cc2)no1`: the growth inhibition is 95.5% under setting [1]; greater than 100% (1 µM, minimal medium (MM)); 99.8% under setting [2]; 93.1% (5 µM, minimal medium (MM)).

In the case of `CC1=NN(c2nc3ccccc3s2)C(=O)C1Cc1cccc2ccccc12` (centres undefined), the growth inhibition by setting is: under setting [1], less than 0%; (1 µM, minimal medium (MM)) 0.985%; under setting [2], less than 0%; (5 µM, minimal medium (MM)) less than 0%.

`N=C(N)Nc1ccc(-c2ccc(-c3ccc(NC(=N)N)cc3Cl)o2)c(Cl)c1`: the growth inhibition came out at 96.9% under setting [1]; 95.5% (1 µM, minimal medium (MM)); 95.7% under setting [2]; 95.3% (5 µM, minimal medium (MM)).

As for `CCCn1nnc(NC(=O)COc2ccc(C3CCCCC3)cc2)n1`, the growth inhibition under setting [1] was determined as 6.74%; the growth inhibition (1 µM, minimal medium (MM)) is less than 0%; the growth inhibition under setting [2] was less than 0%; the growth inhibition (5 µM, minimal medium (MM)) is less than 0%.

As to `CC(=O)Nc1ccc(NC(=O)c2cc(-c3cc(Cl)ccc3O)n[nH]2)cc1`, the growth inhibition is 96.6% under setting [1]; 95.3% (1 µM, minimal medium (MM)); 96.3% under setting [2]; 90.8% (5 µM, minimal medium (MM)).

Turning to `CC(C)(C(=O)Nc1ccc(F)cc1)n1cc(-c2ccccc2F)cn1`, the growth inhibition runs as follows: under setting [1], 0.0824%; (1 µM, minimal medium (MM)) less than 0%; under setting [2], 5%; (5 µM, minimal medium (MM)) 15.7%.

Turning to `O=C(NCCN1CCCC1)c1cc(NCCN2CCOCC2)nc2ccc(Cl)cc12`, the growth inhibition by setting is: under setting [1], 97.7%; (1 µM, minimal medium (MM)) 97.2%; under setting [2], 92.2%; (5 µM, minimal medium (MM)) 96.8%.

In the case of `COC(=O)C1=C(C)NC(C)=C(C(=O)OC(C)C)C1c1cccc2nonc12` (centres undefined), the growth inhibition is, setting by setting: under setting [1], 42%; (1 µM, minimal medium (MM)) 24.4%; under setting [2], 28.3%; (5 µM, minimal medium (MM)) 18.7%.

With `O=C(Nc1ccccc1-c1nc2c(C(=O)O)cccc2o1)c1ccccc1`, the growth inhibition runs as follows: under setting [1], less than 0%; (1 µM, minimal medium (MM)) 0.353%; under setting [2], less than 0%; (5 µM, minimal medium (MM)) less than 0%.

For `Cc1cc(C)c2cc(C(=O)NC3CCCCCCC3)[nH]c2c1`, the growth inhibition under setting [1] was 34.2%; the growth inhibition (1 µM, minimal medium (MM)) worked out at 0.728%; the growth inhibition under setting [2] was determined as 55.4%; the growth inhibition (5 µM, minimal medium (MM)) was less than 0%.

As to `Cc1cnc(N2CCN[C@@H](Cc3ccccc3)C2)nc1Oc1ccc(-n2ccnc2)cc1`, the growth inhibition is, setting by setting: under setting [1], 93.8%; (1 µM, minimal medium (MM)) 92.3%; under setting [2], 99.9%; (5 µM, minimal medium (MM)) 98.2%.

`CC(C)(C)n1nc(Cc2ccc(F)c(Cl)c2)c2c(N)ncnc21`: the growth inhibition runs as follows: under setting [1], 5.37%; (1 µM, minimal medium (MM)) less than 0%; under setting [2], 54.9%; (5 µM, minimal medium (MM)) 1.6%.

`COc1ccc(C(=N)N)cc1-c1cn(-c2ccc(C(=N)N)cc2)nn1`: the growth inhibition is 65.6% under setting [1]; 53.6% (1 µM, minimal medium (MM)); 47.8% under setting [2]; 39.2% (5 µM, minimal medium (MM)).

For the compound `COc1ccc(OC(C)C(=O)Nc2ccc(Cl)cc2C)cc1` (centres undefined), the growth inhibition is 30% under setting [1]; 15.2% (1 µM, minimal medium (MM)); less than 0% under setting [2]; less than 0% (5 µM, minimal medium (MM)).

Take `N#Cc1ccc(-c2ccc(OCC(N)=O)cc2)cc1`: the growth inhibition under setting [1] is less than 0%; the growth inhibition (1 µM, minimal medium (MM)) came to 6.45%; the growth inhibition under setting [2] is less than 0%; the growth inhibition (5 µM, minimal medium (MM)) was less than 0%.
